Screening results from PubChem.
HT1080 IDH1KD tx: qHTS for induction of synthetic lethality in tumor cells producing 2HG: qHTS for the HT-1080-IDH1KD cell line; Potency, µM (doses to about 46.1 µM), inactives show top-dose activity, negative = toxicity, actives largely listed as cytotoxic; AID 686971, 2013; HT-1080 IDH1 knockdown viability, ATP luminescence, 48 h; hit rate 2% among 360,000;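 also: 0% = DMSO wells and -100% = cell-free medium wells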
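HT-1080-IDH1KD cells (IDH1 knocked down), 750/well in RPMI with 5% FBS, treated with compound 48 h at 37 degrees C. Viability by CellTiter-Glo luminescence, normalised to DMSO and no-cell wells; concentration-response curves classed.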
DT40 TDP1 no CPT: qHTS for Inhibitors of human tyrosyl-DNA phosphodiesterase 1 (TDP1): qHTS in cells in absence of CPT | AID 686978, 2013 | hit rate 15% among 420,000 | Potency, µM (doses to about 46.2 µM), for inactives: at the highest dose activity change, negative = growth inhibition, most hits filed as inhibitors | DT40 Tdp1-/- hTDP1 cells, no CPT, ATP luminescence, 48 h; also: nearly all actives have a fitted effect of over 55% in size
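DT40 Tdp1-/-;hTDP1 cells, no CPT (DMSO vehicle only), 400 cells/well; compounds pin-transferred; ≥48 hr, 37 °C; CellTiter-Glo 30 min RT dark, luminescence read.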
HT1080-NT tox: qHTS for induction of synthetic lethality in tumor cells producing 2HG: qHTS for the HT-1080-NT fibrosarcoma cell line | HT-1080-NT fibrosarcoma viability, CellTiter-Glo ATP luminescence, 48 h | Potency, µM (top dose mostly 46.1 µM), without a hit: at the highest dose activity, negative = less viability, actives largely listed as cytotoxic | hit rate 1.6% among 360,000;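 also: NT is the 2HG producing partner of a matched IDH1 knockdown line; 0% = DMSO-treated cells and -100% = media-only wells without cells; nearly all actives have a fitted effect of over 55% in size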
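HT-1080-NT fibrosarcoma cells (2HG-overproducing), 750 cells/well in RPMI with 5% FBS, dosed after 2 h and incubated 48 h at 37C. CellTiter-Glo luminescence normalized to DMSO and no-cell wells; concentration-response curves fitted and classed.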
DT40 TDP1 CPT: qHTS for Inhibitors of human tyrosyl-DNA phosphodiesterase 1 (TDP1): qHTS in cells in presence of CPT; chicken DT40 Tdp1-/-;hTDP1 cells + 20 nM CPT, ATP luminescence, 48 h; Potency, µM (series often up to 46.2 µM), without a hit: at the highest dose activity change, negative = growth inhibition, usual class: inhibitors; hit rate 12% among 420,000; also: nearly all actives have a fitted effect of over 55% in size
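Chicken DT40 Tdp1-/- cells stably complemented with human TDP1 were seeded at 400 cells/well in medium containing 20 nM camptothecin, exposed to pin-transferred compounds, and grown at 37 °C for at least 48 hr. Viability was read as ATP luminescence.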
KB-3-1 tox: qHTS assay for MDR1-selective chemotherapeutics: Primary screen using the parental adenocarcinoma cell KB-3-1 | KB-3-1 viability, CellTiter-Glo ATP luminescence, 72 h | Potency, µM (highest dose often 46.1 µM), usual class: cytotoxic | hit rate 1.4% among 400,000 | AID 1347075, 2019; also: nearly all actives have a fitted effect of over 60% in size
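Cytotoxicity in the drug-sensitive parental line KB-3-1 was scored as loss of CellTiter-Glo luminescence following 72 h incubation with compound. Values come from curve fitting of normalized concentration-response data.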
KB-V1 cytotox: qHTS assay for MDR1-selective chemotherapeutics: Primary screen using the drug-selected MDR subline cells KB-V1. KB-V1 MDR cells viability, CellTiter-Glo, 72 h. AID 1347076, 2019. Potency, µM (doses to about 46.1 µM), most hits filed as cytotoxic. hit rate 3.4% among 400,000; also: nearly all actives have a fitted effect of over 60% in size
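Cytotoxicity toward P-gp-expressing KB-V1 cells was determined as loss of CellTiter-Glo luminescence after 72 h at 37 degrees C. Compounds were tested in quantitative HTS format across a concentration range, with curves fitted to normalized data.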
* marks the source's active call; other numbers are inactive results; i = inactive; ? = inconclusive; · = no result given; [ ] = another dose, or the depositor's remark. This is a sample that favours compounds with a hit; in the whole collection about 19% have one here. Calls follow the shape of the dose curve; as a rule, active = well fitted curve in the direction sought with a large enough effect; inconclusive = small, poorly fitted or top-dose-only effect, or another doubt; inactive = no such curve, though single readings can be large; an effect the other way counts as inactive or inconclusive. Unless noted, % is scaled to controls: 0 for no effect and ±100 for the full control effect; potency is read from the fitted curve at half-maximal effect.

SMILES | HT1080 IDH1KD tx | DT40 TDP1 no CPT | HT1080-NT tox | DT40 TDP1 CPT | KB-3-1 tox | KB-V1 cytotox
Cc1sc2c3ccsc3ccc2[n+]1C | -21% | 16µM* | -6% | 13µM* | i | i
CN(Cc1cc(Br)cc(Br)c1N)C1CCCCC1 | · | 9.4µM* | · | ? | · | ·
CCN(CC)S(=O)(=O)c1ccc2oc(SCC(=O)NC3CC3)nc2c1 | 6% | -11% | 6% | -24% | i | i
Nc1nc(Nc2ccccc2F)nc(N2CCOCC2)c1[N+](=O)[O-] | -9% | -25% | 1% | 7% | i | i
O=C(CSCc1ccccc1)Nc1cccc(F)c1 | -3% | ? | 2% | 7.3µM* | i | i
COc1ccc(N2CCN(C(=S)Nc3cc(C)ccn3)CC2)cc1 | · | · | · | · | i | i
CCOc1ccc(CNC(=O)CCCn2c(=O)c3cccn3c3ccc(F)cc32)cc1 | · | 12µM* | · | ? | · | ·
Cc1ccc2sc(NNC(=O)C3COc4ccccc4O3)nc2c1C (centres undefined) | -2% | ? | -3% | 26µM* | i | i
CCN(CC)CCN1C(=O)/C(=C\c2ccc(Cl)c([N+](=O)[O-])c2)SC1=Nc1ccc(OC)cc1 | 3.3µM* | 16µM* | 2.6µM* | 21µM* | ? | i
C=CCN(Cc1ccc(Br)s1)C(=O)c1ccc(OCc2c(C)noc2C)cc1 | -14% | 16µM* | -8% | ? | i | i
COCC(C)NCc1cc2ccc(OC)cc2nc1N1CCN(c2ccc(F)cc2)CC1 (centres undefined) | · | 13µM* | · | -6%[9.04 µM] | · | ·
C[C@H](CO)N1C[C@H](C)[C@@H](CN(C)C(=O)NC2CCCCC2)Oc2ccc(NS(=O)(=O)c3ccccc3)cc2C1=O | 9% | -18% | 4% | -18% | i | i
COC(=O)c1ccc(C(=O)OC)c(NC(=O)CN2CCCCC2)c1 | 18% | ? | 22% | ? | i | i
Cc1ccccc1CC(=O)Nc1ccc2c(c1)CCC2 | -23% | -13% | -12% | 3% | i | ?
COc1ccc(-c2c(C#N)c(N)nc3c2CCCCCC3)cc1OC | 7% | -18% | 14% | -12% | i | i
Cc1cccc(N2CCN(C(=O)c3cccc(-n4c(C)nc5cccnc54)c3)CC2)c1C | · | 5.8µM* | · | 7.3µM* | i | ?
C=CCN(c1ccccc1)S(=O)(=O)c1cccc(C(=O)Nc2cccc(C)n2)c1 | -11% | 23µM* | 0% | 18µM* | i | ?
CCCS(=O)(=O)NC(=O)C1(C)CCCN(C(=O)C(C)(C)Oc2ccc(Cl)cc2)C1 (centres undefined) | 8% | -13% | 12% | -3% | i | i
Cc1cccc(C)c1NC(=O)C1CCCN(S(=O)(=O)c2c(C)noc2/C=C/N(C)C)C1 (centres undefined) | · | ? | · | 16µM* | ? | i
COc1ccc(Cl)cc1NC(=O)CN(C)C(=O)C1COc2ccccc2O1 (centres undefined) | -4% | -24% | -9% | -16% | i | 16µM*
Cc1c(C(=O)NCC2COc3ccccc3O2)oc2ccc(S(=O)(=O)N3CC(C)CC(C)C3)cc12 (centres undefined) | -1% | 13µM* | 0% | 18µM* | i | ?
N#Cc1cccc(-c2nc3cnc(N4CCOCC4)nc3n(C[C@H]3CCCO3)c2=O)c1 | · | 5% | · | 2% | · | ·
Cc1ccsc1C(=O)N1CCC1(C)C(=O)Nc1ccc2c(c1)OCCO2 (centres undefined) | 1% | ? | 22% | -23% | i | i
NC(=O)c1c(NC(=O)CN2CCCC2)sc2c1CCCC2 | 20% | 16µM* | 18% | 9.2µM* | i | i
O=C(Nc1cnc2ccccc2c1)c1cccnc1 | ? | -10% | -22% | -20% | ? | i
SMILES | HT1080 IDH1KD tx | DT40 TDP1 no CPT | HT1080-NT tox | DT40 TDP1 CPT | KB-3-1 tox | KB-V1 cytotox
O=CNc1ccc2c3c(cccc13)-c1ccccc1-2 | -5% | ? | -11% | ? | i | ?
N#CCc1ccc(OCCCN2CCC(C(O)(c3ccccc3)c3ccccc3)CC2)cc1 | ? | 21µM* | 21µM* | 23µM* | ? | 18µM*
Cc1ccc(-c2nc(=S)c3c(n2CC2CCCO2)CC(C)(C)OC3)cc1 (centres undefined) | 2% | -4% | 11% | -19% | i | ?
COC(=O)C1CCN(S(=O)(=O)CCNC(=O)c2ccc(F)cc2)CC1 | -5% | -5% | -8% | -17% | i | i
COc1ccc(CCN2C(=S)NC3CC2(C)Oc2ccc([N+](=O)[O-])cc23)cc1OC (centres undefined) | ? | 15µM* | -14% | 10µM* | i | 6.5µM*
CC=Cc1cc2c(c(=O)o1)C(=O)C(O)C(C)O2 (centres undefined) | ? | 2.9µM* | -19% | 3.7µM* | i | i
Cc1nc2ccccc2c(=O)n1/N=C/c1cn(-c2ccccc2)nc1-c1cccs1 | -19% | 21µM* | -22% | ? | ? | i
Cc1cc2[nH]c(=S)[nH]c2cc1C | -2% | 18% | 3% | -15% | ? | i
Cn1c(=O)c2c(nc(NN=C3CCCC3)n2C)n(C)c1=O | -2% | ? | -3% | -24% | i | i
